Measurements: PubChem BioAssay (Tox21)
Inconclusive results are not listed. Entries that show only a call come without a potency. A structure can be active in one record and inactive in another. Activity calls are given as the source filed them. The call rests on the fitted dose curve; in most records, active means well fitted cell-killing curve with a large enough effect in the repeat runs; inconclusive means weak or mixed curves, or effect the other way; inactive means no such curve, though single readings can be large or run the other way.

Assay: qHTS assay to identify small molecule antagonists of the sonic hedgehog signaling (Shh) pathway - cell viability counter screen (AID 1259367); further: nearly all actives have a fitted effect of over 55% in size
Conditions: NIH/3T3 Gli1-Luc viability, CellTiter-Fluor, 24 h; series mostly up to 92.4 µM; viability change, negative = cytotoxic: at the top concentration
Text: National Center for Advancing Translational Sciences [NCATS]
NIH Chemical Genomics Center [NCGC]
U.S. Environmental Protection Agency [EPA]
National Institutes of Environmental Health Sciences [NIEHS]
National Toxicology Program [NTP]
U.S. Food and Drug Administration [FDA]
The sonic hedgehog (Shh) pathway is essential for normal embryonic development. Dysregulation of the Shh pathway can cause severe developmental defects in organs. Therefore chemicals that interfere with the pathway are potential developmental toxicants. A cell line designated 3T3Gli1-Luc (DMB/OARSA/CFSAN/FDA, Laurel, MD), a NIH/3T3 derived clone containing stably integrated Gli1-Luc reporter is used to detect chemical interference of the Shh pathway, by changes in the expression of the firefly Luc gene under the control of the Gli1 transcriptional response element. This cell line was used to screen Tox21 libraries for identifying and prioritizing the potential developmental toxicants that interfere Shh pathway. Conditioned medium-stimulated mode was used to screen for chemicals inhibiting Shh signaling. The cytotoxicity of the compounds was tested in parallel by measuring the cell viability using CellTiter-Fluor assay system (Promega, Madison, WI) in the same wells.
Tox21 Assay Protocol Summary:
3T3 Gli1-Luc cells were dispensed at 2,000 per well in 5uL of culture medium into white solid bottom 1536-well plates (Greiner Bio-One, Monroe, NC) using a Multidrop Combi (Thermo Scientific, Waltham, MA) dispenser. The assay plates were incubated at 37 C and 5% CO2 for 4hr, and then 23nL of compounds dissolved in DMSO and positive control were transferred using a Pintool station (Wako, San Diego, CA). The compound transfer was followed by the addition of 1ul conditioned medium or assay buffer using two separate tips of Flying Reagent Dispenser (FRD, Aurora Discovery, San Diego, CA). The assay plates were incubated at 37C and 5% CO2 for 24hr. For viability read, after 23hr of compound treatment, 1uL of CellTiter-Fluor reagent (Promega Corporation, Madison, WI) was added to each well of the assay plates using Flying Reagent Dispenser (FRD, Aurora Discovery, San Diego, CA) and incubated the assay plates at 37C for 1hr. The fluorescence signal was quantified using a ViewLux plate reader (Perkin Elmer, Shelton, CT).
Potency means the concentration at half of the fitted maximal effect.

Structure (SMILES)	Potency	viability change, negative = cytotoxic
O=C(O)c1ccc(C(=O)O)c(C(=O)O)c1	inactive	–
N[C@H](Cc1c[nH]c2ccccc12)C(=O)O	inactive	–
C[Si]1(C)O[Si](C)(C)O[Si](C)(C)O[Si](C)(C)O1	inactive	–
Cc1ccc2ncccc2c1	inactive	–
C=CC(C)CCCC(C)(C)O (stereo not given)	inactive	–
CCCCCCC=O	inactive	–
CCCCCCO	inactive	–
CC(C)(C)c1cc(Cc2cc(C(C)(C)C)c(O)c(C(C)(C)C)c2)cc(C(C)(C)C)c1O	inactive	–
c1ccc(Oc2ccccc2)cc1	inactive	–
O=C(O)c1ccccc1C(=O)O	inactive	–
Cc1ccc(S(=O)(=O)N=C=O)cc1	23.9 µM (active) and inactive	–
Brc1ccc(Br)c(Br)c1	inactive	–
NC(=S)NNC(N)=S	inactive	–
CN(C)c1ccc(Cc2ccc(N(C)C)cc2)cc1	inactive	–
C=CCCCCCCCCC(=O)O	inactive	–
COc1ccc([N+](=O)[O-])cc1N	inactive	–
COc1ccccc1OCC(O)CO (stereo not given)	inactive	–
CC(C)CC(C)O (stereo not given)	–	10.5% (inactive)
CCCOC(=O)c1ccccc1	inactive	–
O=[N+]([O-])c1ccc2nc[nH]c2c1	inactive	–

Structure (SMILES)	Potency	viability change, negative = cytotoxic
CCOC(=O)c1ccc(N)cc1	inactive	–
O=C(O)CCCCCCCCC(=O)O	inactive	–
O=C1CCCC1	inactive	–
CCCCCCCCCCO	inactive	–
OCc1ccccc1	inactive	–
CCCCCCCCCCCCCCCC(=O)OC(C)C	inactive	–
C=C(C)[C@H]1CC=C(C)C(=O)C1	inactive	–
O=C1c2ccccc2CCc2ccccc21	inactive	–
OC1C(O)C(O)C(O)C(O)C1O (stereo not given)	inactive	–
CN(C)c1ccc(O)c2c1C[C@H]1C[C@H]3[C@H](N(C)C)C(=O)C(C(N)=O)=C(O)[C@@]3(O)C(=O)C1=C2O	inactive	–
CN/C(=C\[N+](=O)[O-])NCCSCc1csc(CN(C)C)n1	inactive	–
CNC(=O)Oc1ccc2c(c1)[C@]1(C)CCN(C)[C@@H]1N2C	inactive	–
C=CCc1ccc(OC)c(OC)c1	inactive	–
NCCNCCN	inactive	–
CC(=O)c1ccc(O)cc1	inactive	–
CSc1ccc(Cl)cc1	inactive	–
CC(CCO)CC(C)(C)C (stereo not given)	inactive	–
c1ccc2c(c1)Cc1ccccc1-2	inactive	–
CN1C(=O)CC[C@H]1c1cccnc1	inactive	–
CCNc1ccccc1	inactive	–
